From PubChem BioAssay (Tox21)
Calls of active or inactive are those of the source. A call without a number means that no potency is given here. Unless noted, calls follow the shape of the full dose curve.

Each molecule was assayed against Thyrotropin-releasing hormone receptor (Homo sapiens) (UniProt P34981) (assay: qHTS assay to identify small molecule antagonists of the thyrotropin-releasing hormone receptor (TRHR) signaling pathway (AID 1346877; active = well fitted inhibition curve with a large enough effect in the repeat runs, not every such curve was filed as active)). Details: TRHR-HEK293, TRH-induced calcium fluorescence, antagonist mode; series mostly up to 51.3 µM.
Sequence of Thyrotropin-releasing hormone receptor (Homo sapiens) (P34981 whole entry, looked up): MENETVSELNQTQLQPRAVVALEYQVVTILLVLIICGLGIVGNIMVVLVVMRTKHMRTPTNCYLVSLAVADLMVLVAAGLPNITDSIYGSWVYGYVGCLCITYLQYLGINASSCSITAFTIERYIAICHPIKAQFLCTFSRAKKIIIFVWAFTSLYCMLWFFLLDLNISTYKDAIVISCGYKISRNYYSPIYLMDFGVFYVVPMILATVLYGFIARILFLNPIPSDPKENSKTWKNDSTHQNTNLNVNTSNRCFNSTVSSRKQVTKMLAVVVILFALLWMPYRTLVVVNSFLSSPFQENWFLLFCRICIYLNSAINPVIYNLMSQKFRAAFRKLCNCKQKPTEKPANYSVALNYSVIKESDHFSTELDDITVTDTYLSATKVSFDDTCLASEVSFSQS
Outline: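 Overnight-plated (18 h, 37 °C) HEK293 cells expressing TRHR were dye-loaded 2 h, treated with compound, then stimulated with TRH at 1 nM final. Fluorescence intensity was captured every second for 3 min.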
With `C[N+]1(C)[C@@H]2CC(OC(=O)[C@H](CO)c3ccccc3)C[C@H]1[C@@H]1O[C@@H]12` (some centres undefined) the outcome was “inactive”.
In the case of `CO[Si](C)(OC)c1ccccc1`, the outcome is reported as “inactive”.
In the case of `C=CC(=O)OCCCl`, the outcome is reported as “inactive”.
With `CC(C)(C#N)Nc1nc(Cl)nc(NC2CC2)n1` the outcome was “inactive”.

Each molecule was assayed against Thyrotropin-releasing hormone receptor (Homo sapiens) (UniProt P34981) (assay: qHTS assay to identify small molecule agonists of the thyrotropin-releasing hormone receptor (TRHR) signaling pathway (AID 1346891;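 also: HEK293 cells expressing TRHR with calcium dye readout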)). Details: TRHR-HEK293 calcium fluorescence, agonist mode; series mostly up to 57.6 µM.
Outline: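 Cells: TRHR-Hek293, seeded and incubated 18 h. Dye loading: 2 h at 37 °C. Compound added from DMSO stock by pin tool. Read-out: kinetic calcium fluorescence over 3 min.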
For `CCCc1nn(C)c2c(=O)[nH]c(-c3cc(S(=O)(=O)N4CCN(C)CC4)ccc3OCC)nc12`, the Potency was “inactive”.
`CCOC(=O)COc1cc(-n2ncc(C(F)(F)F)c(C)c2=O)c(F)cc1Cl` was tested, and the Potency was “inactive”.
With `CCC(=O)OCc1ccccc1` the Potency was “inactive”.
`CCN1C=CN(C)C1C` (centres undefined) was tested, and the Potency was “inactive”.
In the case of `C1CCC2(CCCCO2)OC1`, the Potency is reported as “inactive”.
With `CCC(C(=O)NC(=O)NC(C)=O)c1ccccc1` (centres undefined) the Potency was “inactive”.
For `CC(=O)N[C@H]1[C@H]([C@H](O)[C@H](O)CO)OC(C(=O)O)=C[C@@H]1N=C(N)N`, the Potency was “inactive”.
With `Cc1c(N)c(=O)n(-c2ccccc2)n1C` the Potency was “inactive”.
For `CN(C)CCN(C)CCN(C)C`, the Potency was “inactive”.
With `CCCO[Si](OCCC)(OCCC)OCCC` the Potency was “inactive”.
For `CN1CCC(=C2c3ccccc3CCc3cccnc32)CC1`, the Potency was “inactive”.
For `CCO[Si](OCC)(OCC)c1ccccc1`, the Potency was “inactive”.
With `COc1ccccc1OCC1CNC(=O)O1` (centres undefined) the Potency was “inactive”.
`Cc1coc2ccccc2c1=O` was tested, and the Potency was “inactive”.
For `CCCCCCCCCCCCSC`, the Potency was “inactive”.
For `C=CC(C)(CCC=C(C)C)OC(=O)CC` (centres undefined), the Potency was “inactive”.
With `CN1[C@@H]2CC[C@H]1CC(OC(=O)C(O)c1ccccc1)C2` (some centres undefined) the Potency was “inactive”.
`CC(C)C[C@@H](N)C(=O)O` was tested, and the activation was -0.187% [at 11.8 µM] (inactive).
`CCOC(=O)C(=O)CCCCCCl` was tested, and the Potency was “inactive”.
In the case of `CO[C@@]1(NC(=O)C(C(=O)O)c2ccc(O)cc2)C(=O)N2C(C(=O)O)=C(CSc3nnnn3C)CO[C@@H]21` (some centres undefined), the Potency is reported as “inactive”.
